rCAG binder – molecules binding r(CAG) RNA repeats; r(CAG) RNA repeat, TO-PRO-1 dye displacement fluorescence; inhibition, % at 3 µM; hit rate 1.3% among 370,000; AID 651821;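 active = inhibition above the plate cutoff, the mean of all test compounds on that plate plus 3 SD, cut at about 35% in these data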;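 note: 0% = DMSO alone and 100% = 100 µM mitoxantrone as full dye displacement; higher means more dye released from RNA so lower well fluorescence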
ABHD5 PLIN5 PPI – inhibitors of human ABHD5-perilipin-5 interaction; hit rate 0.78% among 360,000; inhibition, % at 4 µM; Split G. princeps luciferase complementation, luminescence, 4 h; Q00G26+Q8WTS1;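 active = inhibition above the mean inhibition across every tested compound plus 3 SD, cut at about 22% in these data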;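 note: 0% = DMSO only wells and the 100% control is not disclosed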
PRMT1 FP inh – inhibitors of human PRMT1; recombinant PRMT1, activity-based probe fluorescence polarization; hit rate 1.3% among 370,000; inhibition, % at 2.79 µM; Q99873;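 active = inhibition above about 21% made by adding two undisclosed values, limit read from the data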
Rtt109 HAT inh – blocks Candida albicans Rtt109/Vps75 acetyltransferase activity; AID 540336; purified Rtt109/Vps75, ThioGlo CoA-SH fluorescence, 4 h; Q5AAJ8; hit rate 0.16% among 330,000; inhibition, % at 34.9 µM;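 active = inhibition of at least 50% in every replicate; inconclusive = best replicate reaches 50% inhibition but some replicates fall short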
Target sequence (Q5AAJ8 whole entry, looked up): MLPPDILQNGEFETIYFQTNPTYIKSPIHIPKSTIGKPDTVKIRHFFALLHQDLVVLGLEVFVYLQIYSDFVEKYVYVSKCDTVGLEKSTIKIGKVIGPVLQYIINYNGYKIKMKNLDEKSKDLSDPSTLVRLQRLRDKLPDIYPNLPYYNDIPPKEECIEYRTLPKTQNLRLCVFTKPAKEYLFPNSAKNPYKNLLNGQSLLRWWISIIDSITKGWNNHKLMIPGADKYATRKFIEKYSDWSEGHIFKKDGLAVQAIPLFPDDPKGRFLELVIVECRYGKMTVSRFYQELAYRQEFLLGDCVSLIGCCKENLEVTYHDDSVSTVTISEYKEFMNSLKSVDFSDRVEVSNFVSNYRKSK
ALR H2O2 inh – human ALR oxidase inhibition via reduced H2O2; P55789; purified ALR, DTT oxidation, H2O2 HRP-luminol luminescence; inhibition, % (no concentration beside the values); hit rate 3.8% among 290,000;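 active = mean replicate inhibition above about 79%, with every replicate also reaching it, limit read from the data; inconclusive = only one of the two criteria met; inactive = mean below limit and not every replicate reaching it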
Target sequence (P55789 whole entry, looked up): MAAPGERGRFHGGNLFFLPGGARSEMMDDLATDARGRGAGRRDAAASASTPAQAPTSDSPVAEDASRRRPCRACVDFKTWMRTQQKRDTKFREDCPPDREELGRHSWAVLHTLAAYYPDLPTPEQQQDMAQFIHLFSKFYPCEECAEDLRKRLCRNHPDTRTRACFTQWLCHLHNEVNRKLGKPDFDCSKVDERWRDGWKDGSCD
LANA-H2A inh – blocks KSHV LANA binding to histone H2A/H2B; hit rate 0.6% among 320,000; inhibition, % (test concentration not listed); cell-free LANA-H2A/H2B peptide, fluorescence polarization; in the data active = inhibition mostly above about 10%, no sharp cut-off; inactive = mostly below about 6.7%
ABHD5-PLIN5 conf – ABHD5-PLIN5 interaction inhibition, confirmed; inhibition, % at 4 µM; shares compounds with ABHD5 PLIN5 PPI; biochemical ABHD5-PLIN5 interaction, luminescence; hit rate 67% among 2,200; in the data active = inhibition above about 23%;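 note: 0% = DMSO vehicle wells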
HNF4 split-luc – active in HNF4 split-luciferase counter-screen for ABHD5-PLIN5 inhibitors | hit rate 77% among 2,200 | shares compounds with ABHD5 PLIN5 PPI | inhibition, % at 4 µM | HNF4 dimerization, luminescence, biochemical;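 active = mean inhibition across replicate wells exceeding the computed hit threshold, cut at about 13% in these data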;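 note: light from luciferase halves that rejoin when HNF4 fusion proteins dimerize; 0% = DMSO only wells and the 100% control is not given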
* marks the source's active call; other numbers are inactive results; ? = inconclusive; / = not tested or not shown. Only some compounds are listed: those with a hit (about 5.9% of all), similar ones and a draw of the others.

SMILES	rCAG binder	ABHD5 PLIN5 PPI	PRMT1 FP inh	Rtt109 HAT inh	ALR H2O2 inh	LANA-H2A inh	ABHD5-PLIN5 conf	HNF4 split-luc
COc1cccc(-c2cnc(C(O)c3ccc(C(C)(C)C)cc3)[nH]2)c1 (stereo not drawn)	/	-1	/	/	/	/	/	/
N#Cc1ccccc1Cn1cc(/C=C/[N+](=O)[O-])c2ccccc21	11	69*	2	2	15	0	100*	96*
O=C(N/N=C/c1ccc([N+](=O)[O-])o1)c1cc2ccccc2o1	17	1	7	-7	-28	2	/	/
COc1ccc(CN2C(=O)CCC2(C)c2nnnn2-c2ccc3c(c2)OCCO3)cc1OC (stereo not drawn)	-1	0	-3	/	/	/	/	/
CN(C)CCCNC(=O)c1ccc(-c2nc(-c3ccc(Cl)cc3)cs2)cc1	13	27*	2	17	27	-4	22*	2
COc1ccc(Cl)cc1N/C(N)=N/c1nc(C)cc(=O)[nH]1	-3	4	2	6	-1	-1	/	/
C=C(C(=O)c1ccccc1)C(NC(C)(C)C)c1ccccc1 (stereo not drawn)	4	42*	-1	-5	/	/	65*	54*
CN(Cc1ccccc1F)C(=O)C1CCCN(c2ncccn2)C1 (stereo not drawn)	-2	/	0	/	/	/	/	/
CCN(CC)CCN1C(=O)/C(=C\c2ccc(Cl)c([N+](=O)[O-])c2)SC1=Nc1ccc(OC)cc1	7	39*	0	12	-5	-2	27*	14*
Cc1cc2c(c(=O)o1)[C@@]1(C(=O)N(C)c3ccccc31)C1=C(CC3(CCCCC3)OC1=O)O2	-2	/	1	/	/	/	/	/
Cc1cccc(NCc2n[nH]c(=S)n2-c2ccccc2)c1	3	-2	-2	0	42	-7	/	/
Oc1ccc2sc(-c3ccccc3O)c(-c3ccc(OCCN4CCCCC4)cc3)c2c1	8	27*	-3	/	/	/	18	/
Cc1cccn2c(=O)nc(SCC(=O)Nc3cccc4ccccc34)nc12	-2	104*	-1	-7	85*	-4	1	0
OCCCn1c(-c2ccccc2)csc1=Nc1ccccc1	-3	-4	3	/	40	7	/	/
S=C(NCC1CCCO1)N1CCN(c2cccc(Cl)c2)CC1 (stereo not drawn)	-5	13	3	/	3	0	/	/
Cc1ccc(S(=O)(=O)N2CCOCC2)cc1NC(=O)CN(C)CC(=O)Nc1cccc(F)c1	2	4	-1	/	/	/	/	/
Cc1nc2nc(C)n(CCN3CCOCC3)c(=O)c2c(-c2cccc([N+](=O)[O-])c2)c1C(=O)CCCCCCCCCCN1CCC(c2ccccc2)(c2ccccc2)CC1	10	42*	0	5	/	/	13	-2
Cc1ccc(-c2cc(NC(=O)Cc3c(C)[nH]c4ccccc34)ccc2Nc2cccnc2)cc1	12	/	5	/	/	/	/	/
O=[N+]([O-])c1ccc(/C=N/Nc2ccc3ccccc3c2)o1	31	28*	11	26	67	0	31*	17*
Cc1ccc(SCC(=O)Nc2oc(C)c3c(C)n[nH]c(=O)c23)cc1C	4	-8	7	0	59	5	/	/
O=C(O)c1ccc(-n2nc(-c3ccccc3O)nc2-c2ccccc2O)cc1	20	/	0	/	/	/	/	/
COC(=O)c1ccc(CSc2nc3c(cnn3-c3ccc(C)c(C)c3)c(=O)[nH]2)o1	6	-4	-1	4	-1	0	/	/
COC(=O)c1ccc(CN2CCCC(C(=O)Nc3cccc(-n4cccn4)c3)C2)cc1 (stereo not drawn)	-3	6	-2	3	-3	2	/	/
CCc1nc2c(sc3nc4c(cc32)COC(C)(C)C4)c(=O)n1Cc1ccco1	6	28*	11	-1	8	-3	21	36*
COC(=O)N[C@H](C(=O)N[C@@H](Cc1ccccc1)[C@@H](O)CN(Cc1ccc(-c2ccccn2)cc1)NC(=O)[C@@H](NC(=O)OC)C(C)(C)C)C(C)(C)C	3	/	-7	/	/	/	/	/
SMILES	rCAG binder	ABHD5 PLIN5 PPI	PRMT1 FP inh	Rtt109 HAT inh	ALR H2O2 inh	LANA-H2A inh	ABHD5-PLIN5 conf	HNF4 split-luc
Cc1nc2ccccc2n1CC(O)Cn1c2ccccc2c2ccccc21 (stereo not drawn)	3	29*	0	4	-2	-4	9	25*
O=C(/C=C/c1ccccc1O)c1ccccc1	0	29*	0	6	/	/	79*	64*
COc1ccccc1NC(=O)CCc1nc2ccccc2s1	-6	0	-1	2	-36	1	/	/
N#Cc1cc(N)c(Nc2ccccc2)cc1C#N	0	2	0	-5	61	4	/	/
Cc1nc2ccccc2c(=O)n1CCc1ccccc1	-4	-1	-1	3	-20	5	/	/
COC(=O)C1=C(C)NC(C)=C(C(=O)OC)C1C(=O)OCC(=O)NC1CCCCC1C (stereo not drawn)	0	-11	-5	/	/	/	/	/
CNC[C@H](Cc1ccccc1)NC[C@@H](Cc1cccc2ccccc12)NCCc1ccc(C)cc1	11	39*	5	12	-42	-2	5	14*
CC(C)(C)OC(=O)NCC1CCC(C(=O)NC[C@H](CC(=O)O)c2ccc(Cl)cc2)CC1 (stereo partly drawn)	-2	3	0	-10	/	0	/	/
C=CCNC(=S)N1C[C@H]2CON(C)[C@H]2C[C@H]1c1ccccc1Br	2	/	-9	/	/	/	/	/
CN(C)S(=O)(=O)c1cccc(NC(=O)COC(=O)/C=C/c2ccco2)c1	13	25*	9	5	0	0	22	27*
O=C(c1ccc(Br)cc1)C(CN1CCOCC1)c1ccccc1 (stereo not drawn)	1	29*	14	0	12	-3	52*	94*
NS(=O)(=O)c1cc(C(=O)OCC(=O)Nc2ccc3c(c2)OCO3)ccc1Cl	5	0	-1	-3	-22	-1	/	/
COc1cccc(-n2nc(C#N)c(Cl)cc2=O)c1	4	29*	3	-2	/	/	37*	41*
CN(C)CCCN(C(=O)c1ccc2c(c1)CCCC2)c1nc2ccc(Cl)cc2s1	7	28*	-4	1	-1	1	11	10
O=C(CCN1C(=O)C2CC=CCC2C1=O)Nc1cccc(Cl)c1 (stereo not drawn)	1	-6	-2	1	18	3	/	/
